# Data published in PubChem BioAssay (NCI).
# Where “and” joins values, the source holds several entries; their conditions need not be identical. Equal values may be shown once. About 83,000 compounds went through this panel and 20% of them were active in at least one assay; those are over-represented in the sample as a whole.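 Single-dose data. Exposure time 48 hours. Values below 10 considered active.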 Calls of active or inactive are those of the source.
# Assays:
# Assay in all cases: NCI-60 one-dose screen, 48 h (100 = growth as untreated, 0 = no growth, -100 = all killed)
# Conditions in all cases: 10 µM unless noted
# HCT-15 colon = system: HCT-15 colon
# HT29 colon = system: HT29 colon
# SNB-75 CNS = system: SNB-75 CNS
# SNB-19 CNS = system: SNB-19 CNS
# U251 CNS = system: U251 CNS
# PC-3 prostate = system: PC-3 prostate
# SK-MEL-5 melanoma = system: SK-MEL-5 melanoma
# UACC-62 melanoma = system: UACC-62 melanoma
# LOX IMVI melanoma = system: LOX IMVI melanoma
# SK-MEL-28 melanoma = system: SK-MEL-28 melanoma
# SK-MEL-2 melanoma = system: SK-MEL-2 melanoma
# EKVX NSCLC = system: EKVX NSCLC
# UO-31 renal = system: UO-31 renal
# TK-10 renal = system: TK-10 renal
# ACHN renal = system: ACHN renal
# CAKI-1 renal = system: CAKI-1 renal
# CCRF-CEM leukemia = system: CCRF-CEM leukemia
# MOLT-4 leukemia = system: MOLT-4 leukemia
# A498 renal = system: A498 renal
# SN12C renal = system: SN12C renal
SMILES,growth (HCT-15 colon),growth (HT29 colon),growth (SNB-75 CNS),growth (SNB-19 CNS),growth (U251 CNS),growth (PC-3 prostate),growth (SK-MEL-5 melanoma),growth (UACC-62 melanoma),growth (LOX IMVI melanoma),growth (SK-MEL-28 melanoma),growth (SK-MEL-2 melanoma),growth (EKVX NSCLC),growth (UO-31 renal),growth (TK-10 renal),growth (ACHN renal),growth (CAKI-1 renal),growth (CCRF-CEM leukemia),growth (MOLT-4 leukemia),growth (A498 renal),growth (SN12C renal)
c1ccc(NCc2ccc3c(c2)OCO3)cc1,108% (inactive) and 93% (inactive),103% (inactive) and 104% (inactive),89.7% (inactive) and 95.8% (inactive),99% (inactive),99.3% (inactive) and 93.3% (inactive),96.1% (inactive) and 93.6% (inactive),100% (inactive),110% (inactive) and 100% (inactive),106% (inactive) and 98.9% (inactive),120% (inactive) and 105% (inactive),106% (inactive) and 105% (inactive),107% (inactive),78.7% (inactive) and 83% (inactive),102% (inactive) and 99.7% (inactive),109% (inactive) and 97.4% (inactive),96.8% (inactive) and 101% (inactive),101% (inactive) and 92.3% (inactive),95.7% (inactive) and 97.2% (inactive),,
CCN1CCN(CCNc2nccc(-c3c(-c4cccc(O)c4)nc4sccn34)n2)S1(=O)=O,67.7% (inactive) and 59% (inactive),45.3% (inactive) and 50.4% (inactive),62.6% (inactive) and 50.2% (inactive),104% (inactive) and 117% (inactive),90.4% (inactive) and 93.2% (inactive),63.9% (inactive) and 77.9% (inactive),51% (inactive) and 32.4% (inactive),0.351% (active) and 0.223% (active),37.7% (inactive) and 30.9% (inactive),23.7% (inactive) and 20.5% (inactive),11.2% (inactive) and 27.5% (inactive),110% (inactive) and 111% (inactive),67.9% (inactive) and 58.3% (inactive),92.8% (inactive),47.5% (inactive) and 33.5% (inactive),44.2% (inactive) and 34% (inactive),67.4% (inactive) and 62.1% (inactive),89.7% (inactive) and 81.7% (inactive),74.2% (inactive) and 66.8% (inactive),
CN(C)c1ccc(/C=C(\C#N)c2ccccc2)cc1,26.3% (inactive) and 29.3% (inactive) and 29.4% (inactive),12.4% (inactive) and 6.06% (active) and 3.67% (active),4.23% (active) and 15.8% (inactive),61.4% (inactive) and 52.5% (inactive) and 35.8% (inactive),18.5% (inactive) and 32.3% (inactive) and 23.9% (inactive),18.9% (inactive) and 36% (inactive) and 19.5% (inactive),31.6% (inactive) and 26.3% (inactive) and 19.4% (inactive),32.6% (inactive) and 21.9% (inactive) and 22.2% (inactive),51.1% (inactive) and 41.1% (inactive) and 42.4% (inactive),,-36% (active) and 11.7% (inactive) and 22.8% (inactive),53.9% (inactive) and 45.7% (inactive) and 56.9% (inactive),29.1% (inactive) and 53.1% (inactive) and 42.5% (inactive),57.8% (inactive) and 43.1% (inactive) and 54.9% (inactive),50.3% (inactive) and 65.3% (inactive) and 52.2% (inactive),41.1% (inactive) and 43.3% (inactive),-17.2% (active) and 23.6% (inactive) and 6.64% (active),25.2% (inactive) and 35.6% (inactive) and 34.9% (inactive),63.6% (inactive) and 29.8% (inactive) and 0.464% (active),66.5% (inactive) and 62.2% (inactive) and 39.1% (inactive)
COc1cc2nc(N3CCC[C@@H](NC(=O)C4COc5ccccc5O4)C3)nc(N)c2cc1OC (stereo partly specified),101% (inactive) and 97.1% (inactive),109% (inactive) and 97.7% (inactive),83.3% (inactive) and 90.3% (inactive),107% (inactive) and 102% (inactive),93.3% (inactive) and 84.2% (inactive),92.9% (inactive) and 94.2% (inactive),99.5% (inactive) and 96.7% (inactive),103% (inactive) and 104% (inactive),100% (inactive) and 94.7% (inactive),102% (inactive) and 98.7% (inactive),112% (inactive) and 107% (inactive),,85.7% (inactive) and 65.2% (inactive),98.6% (inactive) and 89.7% (inactive),103% (inactive) and 96.4% (inactive),,96.2% (inactive) and 103% (inactive),88% (inactive) and 94.3% (inactive),,104% (inactive) and 103% (inactive)
CC(=O)NC(Cc1ccccc1)C(=O)Oc1ccc2ccccc2c1 (stereo unspecified),87.4% (inactive) and 102% (inactive),114% (inactive) and 96.4% (inactive),84.3% (inactive) and 78.1% (inactive),113% (inactive),97.7% (inactive) and 102% (inactive),85.5% (inactive) and 90.6% (inactive),101% (inactive),98.8% (inactive) and 99.8% (inactive),84.9% (inactive) and 87.7% (inactive),117% (inactive) and 105% (inactive),108% (inactive) and 113% (inactive),114% (inactive) and 96.4% (inactive),64.8% (inactive) and 86.6% (inactive),118% (inactive) and 111% (inactive),94.6% (inactive) and 97.4% (inactive),94.8% (inactive) and 98.1% (inactive),100% (inactive) and 86.6% (inactive),,,
COc1ccccc1C(C)=O,108% (inactive) and 95.7% (inactive),114% (inactive) and 102% (inactive),105% (inactive) and 85.1% (inactive),116% (inactive) and 109% (inactive),107% (inactive) and 106% (inactive),89.7% (inactive) and 96.9% (inactive),105% (inactive) and 110% (inactive),109% (inactive) and 108% (inactive),103% (inactive) and 60.6% (inactive),121% (inactive) and 106% (inactive),109% (inactive),98% (inactive),89.4% (inactive) and 96.5% (inactive),118% (inactive) and 99.4% (inactive),105% (inactive) and 102% (inactive),99.5% (inactive) and 112% (inactive),102% (inactive),95.4% (inactive) and 99.1% (inactive),92% (inactive) and 108% (inactive),
COc1cc(NS(C)(=O)=O)ccc1Nc1c2ccccc2nc2c(C)cccc12,7.59% (active) and 0.251% (active),-36.8% (active) and 0.935% (active),-7.95% (active) and -6.77% (active),19.8% (inactive) and 25.2% (inactive),-3.95% (active) and -7.3% (active),17.8% (inactive) and 28.4% (inactive),-29.9% (active) and 2.9% (active),1.52% (active) and 23.3% (inactive),-49.9% (active) and -3.55% (active),21.6% (inactive) and 21% (inactive),20.4% (inactive) and 44.2% (inactive),,,-39.5% (active) and -35.3% (active),-60.1% (active) and -56.2% (active),,-11% (active),-12.1% (active) and -13.6% (active),-44% (active) and -27.8% (active),
CCN(CC)CCCC(C)N(Cc1ccccc1)CC(O)c1ccc(Cl)cc1 (stereo unspecified),101% (inactive) and 97.9% (inactive),108% (inactive) and 92.5% (inactive),109% (inactive) and 90.6% (inactive),109% (inactive) and 107% (inactive),105% (inactive) and 102% (inactive),87.7% (inactive) and 93.2% (inactive),100% (inactive) and 105% (inactive),95.8% (inactive) and 106% (inactive),99.7% (inactive) and 97.5% (inactive),109% (inactive) and 106% (inactive),105% (inactive) and 103% (inactive),106% (inactive) and 96.2% (inactive),94.7% (inactive) and 90.9% (inactive),91.8% (inactive) and 90.4% (inactive),117% (inactive) and 103% (inactive),,103% (inactive) and 120% (inactive),107% (inactive) and 103% (inactive),91% (inactive) and 116% (inactive),
COc1ccc(-c2cn[nH]c2-c2cc(OC)c(OC)c(OC)c2)cc1N,8.28% (active) and 13.1% (inactive),1.51% (active) and 10.1% (inactive),57.5% (inactive) and 20.3% (inactive),34.4% (inactive) and 34.1% (inactive),9.51% (active) and 19.3% (inactive),19.1% (inactive) and 27.2% (inactive),-40.3% (active) and -49.2% (active),46.1% (inactive) and 32.6% (inactive),35.2% (inactive) and 28.5% (inactive),49.7% (inactive) and 62.5% (inactive),47.8% (inactive) and 62.1% (inactive),47.5% (inactive) and 44% (inactive),50.1% (inactive) and 34.7% (inactive),76.4% (inactive) and 91.4% (inactive),30.7% (inactive) and 29.4% (inactive),25.1% (inactive) and 22.9% (inactive),22.1% (inactive) and 21.2% (inactive),,-1.49% (active),
